PubChem BioAssay AID1030 (National Center for Advancing Translational Sciences (NCATS), 2008)
The whole screen tested about 220,000 compounds, of which about 16,000 (7.3%) were called active. Inconclusive results (about 25%) are left out. Calls come from the whole dose curve; as a rule, active = well fitted inhibition curve with a large enough effect (not every such curve was filed as active); inconclusive = small, poorly fitted or top-dose-only effect, or another doubt; inactive = no such curve, though single readings can be large or run the other way. The entries come from a sample that favours actives as a whole. Where a call stands in place of a potency, no number is given.

Molecular target: Aldehyde dehydrogenase 1A1 (Homo sapiens) (UniProt P00352)
Sequence (P00352 whole entry, looked up): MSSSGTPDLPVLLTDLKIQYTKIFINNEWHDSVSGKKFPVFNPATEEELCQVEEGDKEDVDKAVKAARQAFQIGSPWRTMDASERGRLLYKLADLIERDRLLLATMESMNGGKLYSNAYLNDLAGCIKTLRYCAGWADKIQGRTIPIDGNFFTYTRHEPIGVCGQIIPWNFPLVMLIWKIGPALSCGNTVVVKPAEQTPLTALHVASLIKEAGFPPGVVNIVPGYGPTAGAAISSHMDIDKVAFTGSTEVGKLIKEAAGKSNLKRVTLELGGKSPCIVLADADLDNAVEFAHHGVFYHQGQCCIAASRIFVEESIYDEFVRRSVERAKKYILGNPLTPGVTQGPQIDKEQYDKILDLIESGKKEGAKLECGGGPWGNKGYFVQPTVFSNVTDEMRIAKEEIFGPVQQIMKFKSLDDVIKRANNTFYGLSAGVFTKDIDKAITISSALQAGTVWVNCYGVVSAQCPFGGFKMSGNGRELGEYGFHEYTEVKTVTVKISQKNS
Test: qHTS Assay for Inhibitors of Aldehyde Dehydrogenase 1 (ALDH1A1)
Settings: Purified ALDH1A1, NADH fluorescence, propionaldehyde substrate; series mostly up to 75.3 µM
Potency is the fitted concentration of half-maximal effect.

| Compound | Potency |
| --- | --- |
| CCc1nnc(NC(=O)CSc2nc3c(c(=O)n2-c2ccccc2OC)SCC3)s1 | 22.4 µM (active) |
| C/C(=N\Nc1nc(Nc2ccccc2)nc(N2CCOCC2)n1)c1cccs1 | inactive |
| Cc1nnc(SCC(=O)N2CCN(c3ccccc3)CC2)n1-c1ccccc1 | inactive |
| O=C(Nc1ccccc1N1CCN(c2ccccc2)CC1)c1cccc(F)c1 | inactive |
| Cc1ccc(S(=O)(=O)N2CCC(C(=O)N[C@@H](C)C(=O)NCc3ccco3)CC2)cc1 | inactive |
| O=C(Cc1c(F)cccc1Cl)Nc1ccc(-n2cnnn2)cc1 | inactive |
| CCOc1ccc(NS(=O)(=O)c2ccc(OCC(=O)NCCCOC)cc2)cc1 | inactive |
| CCCN(CCC)c1ccc(C(O)c2nnc(-c3ccccc3)o2)cc1 (stereo not given) | inactive |
| Cc1ccc(NC(=O)N2CCC(c3nc4c(nnn4Cc4c(F)cccc4Cl)c(=O)[nH]3)CC2)cc1 | 15.8 µM (active) |
| CCc1cc2c(SCC(=O)Nc3ncc(Cl)c(C)c3Cl)ncnc2s1 | inactive |
| CCN(CC)Cc1nc2sc(C)c(C)c2c(=O)[nH]1 | inactive |
| O=C(CSc1nc(-c2ccco2)cc(C(F)(F)F)n1)N1CCc2ccccc2C1 | 11.2 µM (active) |
| C=CCOc1nc2c(c(=O)n(C)c(=O)n2C)n1Cc1ccc(Cl)cc1Cl | inactive |
| COc1ccc(/C=C/C(=O)Nc2cccnc2)cc1OC | inactive |
| CC(CC(=O)Nc1ccccc1)n1ccnc1 (stereo not given) | inactive |
| COc1ccc(/C=C2\SC(=S)N(CC(=O)NNC(=O)c3ccncc3)C2=O)cc1 | inactive |
| CCOC(=O)C1(C)NC(c2ccco2)C2C(=O)N(c3ccccc3)C(=O)C21 (stereo not given) | inactive |
| COc1ccc(N2CCN(CCCNC(=O)C3CCN(S(=O)(=O)N4CCOCC4)CC3)CC2)cc1 | inactive |
| O=C(Nc1ccc2c(c1)OCO2)c1sc2cc(Cl)ccc2c1Cl | inactive |
| Cc1ccc(/C=N/NC(=O)COc2ccccc2-c2ccccc2)cc1 | inactive |
| CC(=O)NC1C(OCc2ccccc2)OC(COC(C)=O)C(OC(C)=O)C1OC(C)=O (stereo not given) | inactive |
| O=C(CCN1C(=O)c2ccccc2C1=O)Nc1cccc(F)c1 | inactive |
| COc1cc(C2CC(=O)c3cnc(NC(C)=O)nc3C2)cc(OC)c1OC (stereo not given) | inactive |
| Cc1ccc(-c2noc(CSc3nnc(-c4ccccc4)n3C)n2)cc1 | inactive |

| Compound | Potency |
| --- | --- |
| CCNC(=O)CN(c1ccc(C)cc1)S(=O)(=O)c1ccc(SC)cc1 | 11.2 µM (active) |
| CCOC(=O)C1Sc2[nH]c(=O)sc2C(c2ccc(Cl)cc2)C1C(=O)OCC (stereo not given) | 11.2 µM (active) |
| CC(C)(C)NC(=O)CN1CCC(NC(=O)C23CC4CC(CC(C4)C2)C3)CC1 | inactive |
| S=C(NC1CCCCC1)NN1CCOCC1 | inactive |
| COc1ccc(NC(=O)C(Br)C(C)C)cc1 (stereo not given) | inactive |
| CC(CC(=O)N1CCN(c2ccccc2)CC1)c1ccccc1 (stereo not given) | inactive |
| CC(=O)Nc1ccc(S(=O)(=O)Nc2ccc(N3CCOCC3)c(F)c2)cc1 | inactive |
| Cc1cccc(OCC(=O)NC(=S)Nc2ccccc2N2CCOCC2)c1 | inactive |
| O=C(/C=C/Sc1ncn[nH]1)c1ccc(Cl)cc1 | 8.91 µM (active) |
| CCOC(=O)c1cnc(SCc2nc(N)nc(Nc3ccc(OC)cc3)n2)nc1N | inactive |
| COC(=O)c1c(C(=O)OC)c(-c2cccc(C)c2)n2c1CS(=O)C2 (stereo not given) | inactive |
| COc1cc(CNC2CCCC2)c(Br)cc1OCc1ccccc1 | inactive |
| O=C(Nc1ccc(N2CCOCC2)cc1)c1ccc(-c2ccccc2[N+](=O)[O-])o1 | inactive |
| COc1ccccc1CN(C)c1nnnn1-c1ccccc1 | inactive |
| CCOc1ccc(Br)cc1S(=O)(=O)Nc1ccc(C(=O)OC(C)C(=O)N(C)c2ccccc2)cc1 (stereo not given) | inactive |
| CSCCC(NC(=O)c1ccco1)C(=O)OCC(=O)Nc1ncc(Cl)c(C)c1Cl (stereo not given) | 22.4 µM (active) |
| COc1cc(CNc2ncn[nH]2)ccc1OCc1ccccc1C | inactive |
| CCN1CCN(c2ccc(NC(=O)c3cnccn3)cc2)CC1 | inactive |
| CCC1CO/C(=C(\C(=C(Cl)Cl)N2CCOCC2)[N+](=O)[O-])N1 (stereo not given) | inactive |
| CC(C)n1c(CN2CCN(Cc3ccccc3)CC2)nc2ccccc21 | inactive |
| COc1ccc(C(=O)Nc2ccc(CN3CCOCC3)cc2)cc1 | inactive |
| CCOC(=O)c1c(-c2ccc(C)cc2C)csc1NC(=O)CSc1nnnn1C | inactive |
| COc1ccc(OC)c(Cc2nnc(CCC(=O)NC3CCCC3)o2)c1 | inactive |
| CCCCCn1c(SCCC(C)C)nc2c1c(=O)[nH]c(=O)n2C | 22.4 µM (active) |

| Compound | Potency |
| --- | --- |
| O=C(NCc1ccc(F)cc1)C(c1ccccc1)N(C(=O)c1csnn1)C1CC1 (stereo not given) | inactive |
| Cn1cnc([N+](=O)[O-])c1Sc1ccccc1 | 11.2 µM (active) |
| Cc1ccc(/C=N/NC(=O)Cn2nc(C)c(Br)c2C)o1 | inactive |
| C/C(N)=C(/C#N)C(=O)COC(=O)c1cc(-c2ccccc2)nc2ccc(Br)cc12 | inactive |
| CC1CCc2sc(C(=O)N/N=C/C3CCCCC3)cc2C1 (stereo not given) | 11.2 µM (active) |
| CCCCN(CC(=O)NC(C)(C)C)C(=O)C(=O)Nc1ccc2c(c1)OCCO2 | inactive |
| COC(=O)c1c(NC(=O)c2cccs2)sc2c1CCCC2 | inactive |
| O=C(Nc1ccc(Cl)cc1)N1CCc2[nH]c3ccccc3c2C1 | inactive |
| Cc1c(Cl)c([N+](=O)[O-])nn1CC(=O)NCC1CCCO1 (stereo not given) | inactive |
| Cc1noc(/C=C/c2ccco2)c1S(=O)(=O)N1CCC(C(=O)Nc2ccc(Cl)cn2)CC1 | 15.8 µM (active) |
| Fc1cccc(Cl)c1CSc1ccc(-c2ccco2)nn1 | 20 µM (active) |
| COc1ccc(OC)c(NC(=O)CN(Cc2ccc(Cl)cc2)S(C)(=O)=O)c1 | inactive |
| CCCn1c(SCC(=O)Nc2ccc(C)c(S(=O)(=O)N3CCOCC3)c2)n[nH]c1=O | inactive |
| Cc1cccc(NC(=O)CSc2nc3[nH]ncc3c(=O)[nH]2)c1 | inactive |
| CCC(=O)Nc1ccc(C(=O)N2CCN(C(=O)c3ccco3)CC2)cc1 | inactive |
| O=C(c1cn2ccccc2n1)N1CCc2c([nH]c3ccccc23)C1c1ccccn1 (stereo not given) | inactive |
| O=C(N/N=C/c1cccc([N+](=O)[O-])c1)C1CC(=O)N(c2ccc(Br)cc2)C1 (stereo not given) | inactive |
| CCOC(=O)CN1CCC(c2ccccc2)CC1 | inactive |
| O=S(=O)(NCCSc1ccccn1)c1ccc(Cl)cc1 | inactive |
| COc1ccc(S(=O)(=O)NC(CC(=O)NCc2ccccc2OC)c2ccco2)cc1 (stereo not given) | 10 µM (active) |
| O=C(Cn1cnc([N+](=O)[O-])n1)NCCc1ccccc1 | inactive |
| O=C(c1ccc(S(=O)(=O)c2ccccc2)cc1)N1CCCCCC1 | inactive |
| Cc1cc(C)nc(NC(=O)C(C)N2C(=O)c3ccccc3C2=O)n1 (stereo not given) | inactive |
| O=C(C1CCN(S(=O)(=O)c2ccc(Br)s2)CC1)N1CCN(C2CCCCC2)CC1 | inactive |

| Compound | Potency |
| --- | --- |
| O=C(O)Cc1ccc(NC(=O)c2cccs2)cc1 | inactive |
| CC(Oc1cccc(NC(=O)c2cccs2)c1)C(=O)c1ccccc1 (stereo not given) | inactive |
| Cc1cc(NC(=O)CN2C(=O)NC(CCc3ccccc3)C2=O)no1 (stereo not given) | inactive |
| Cc1ccc(-c2noc(CSc3nnnn3-c3ccccc3)n2)cc1 | 7.08 µM (active) |
| CC(=O)c1c(-c2ccccc2)c2ccccc2[nH]c1=O | inactive |
| COc1cccc(CNC(=O)Cc2csc(Nc3nc(=S)[nH]c4ccccc34)n2)c1 | inactive |
| CCCCC/C=C\C[C@H](O)/C=C/C=C/C=C/[C@@H](O)CCCC(=O)O | inactive |
| CCOC(=O)c1ccc(-c2ccc(C(=O)Nc3cccnc3)o2)cc1 | 22.4 µM (active) |
| O=C(Nc1ccc(CSc2ccccc2)cc1)c1ccc(CN2CCOCC2)cc1 | inactive |
| CCCCCCCCCCCCC(NC(C)=O)(C(=O)OCC)C(=O)OCC | inactive |
| O=C(CCCN1C(=O)C2C3C=CC(C3)C2C1=O)N1CCN(c2ccccc2)CC1 (stereo not given) | 12.6 µM (active) |
| O=C(NCC(O)c1ccc([N+](=O)[O-])cc1)C1CCCCC1 (stereo not given) | inactive |
| CCSC1=C(C#N)C(=O)n2c1cc1c2CCCC1 | 4.47 µM (active) |
| Cc1cccc(N2CCN(C(=O)c3ccccc3NC(=O)C3CCCCC3C(=O)O)CC2)c1 (stereo not given) | inactive |
| CCCC[C@@H]1C[C@H]1C(NC(=O)c1ccco1)c1ccc(C(=O)OC)cc1 (stereo not given in full) | 22.4 µM (active) |
| O=C(NCc1csc(-c2cccs2)n1)C1CC1 | inactive |
| COc1ccc(-c2nc3c(c4c2C[C@H](c2ccccc2)OC4)CN(C(=O)C2CC2)CC3)c(C)c1 | 0.398 µM (active) |
| COc1ccccc1OCCC(=O)OCC(=O)NCc1ccccc1 | inactive |
| CCCCN1C(=O)/C(=C2/C=CC=CN2C)SC1=S | 22.4 µM (active) |
| CCSc1ccccc1C(=O)Nc1ccc2c(c1)OCO2 | inactive |
| CC(C)(c1ccccc1)c1ccc(OCCN)cc1 | inactive |
| Cn1cnc([N+](=O)[O-])c1Sc1n[nH]c(N)n1 | inactive |
| O=C(CSC(=S)N1CCOCC1)c1ccccc1 | inactive |
